HepG2 viability – kills HepG2 cells in TGF-b inhibitor counter-screen; HepG2 CAGA-GFP viability, ATP luminescence, 18 h; AID 588856; actives 0.76% (n = 410,000); Potency, µM (doses to about 46.1 µM), actives largely listed as cytotoxic
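HepG2 CAGA-GFP cells (1000/well, DMEM with 1% FBS) received compound, then TGF-beta at 500 pg/mL final, and were incubated 18 hours at 37 degrees C. Viability was read by CellTiter-Glo luminescence. Media-only wells were set as complete cell-killing and DMSO as no toxicity.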
IL1B secr inh – inhibitors of inflammasome signaling (IL-1 beta secretion); AID 743279; actives 4.7% (n = 360,000); activity change, % at 57.5 µM; THP-1 LPS/ATP IL-1B secretion, AlphaLISA, 16 h; active compounds read low; in the data active = activity change below about -50%; inconclusive = mostly about -30% to -49%
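THP-1 cells pretreated 1 hr with compounds (up to 57.5 uM final), then stimulated with LPS (250 ng/mL final) plus ATP (1.25 mM final); secreted IL-1B measured by AlphaLISA after 16 hr, decreased signal indicating inhibition.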
TDP1 inh – inhibitors of human tyrosyl-DNA phosphodiesterase TDP1 | Q9NUW8 | recombinant TDP1, AlphaScreen DNA substrate cleavage | Potency, µM (doses to about 130 µM), actives largely listed as inhibitors | actives 0.28% (n = 350,000); note: nearly all actives have a fitted effect of over 40% in size
Target sequence (Q9NUW8 whole entry, looked up): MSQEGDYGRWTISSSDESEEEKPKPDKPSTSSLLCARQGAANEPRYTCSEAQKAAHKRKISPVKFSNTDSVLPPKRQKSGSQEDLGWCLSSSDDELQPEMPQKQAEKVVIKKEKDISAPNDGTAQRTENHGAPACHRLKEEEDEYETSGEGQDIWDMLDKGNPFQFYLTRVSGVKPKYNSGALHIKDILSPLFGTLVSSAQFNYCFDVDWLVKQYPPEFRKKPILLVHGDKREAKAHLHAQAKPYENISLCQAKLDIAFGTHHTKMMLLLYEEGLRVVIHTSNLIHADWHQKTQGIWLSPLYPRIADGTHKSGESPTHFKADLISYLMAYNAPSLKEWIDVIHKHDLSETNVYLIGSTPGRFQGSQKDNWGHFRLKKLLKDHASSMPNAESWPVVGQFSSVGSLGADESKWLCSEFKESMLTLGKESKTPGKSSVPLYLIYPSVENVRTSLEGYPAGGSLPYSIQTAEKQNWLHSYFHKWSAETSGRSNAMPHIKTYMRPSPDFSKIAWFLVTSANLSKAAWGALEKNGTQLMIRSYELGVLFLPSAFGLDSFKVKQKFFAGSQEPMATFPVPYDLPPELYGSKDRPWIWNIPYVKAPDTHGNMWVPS
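Recombinant E. coli-expressed Tdp1 (1 nM) preincubated with compound 15 min at RT, then 5'-biotin/3'-phosphotyrosine-FITC DNA substrate (15 nM) added for 5 min. AlphaScreen beads (10 ug/ml) added, 10 min RT; tyrosine-FITC cleavage read as signal loss.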
TGFb inhibitor – TGF-b pathway inhibition; Potency, µM (top dose mostly 46.1 µM), usual class: inhibitors; HepG2 CAGA-GFP TGF-b/SMAD3 reporter, GFP fluorescence, 18 h; TGF-beta stimulated, 500 pg/mL final; actives 1.2% (n = 410,000); note: nearly all actives have a fitted effect of over 65% in size
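Smad-responsive CAGA-GFP expression was quantified in HEPG2 cells exposed to compounds and 500 pg/mL final TGF-beta for 18 h at 37 degrees C; unstimulated wells defined full inhibition.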
TDP1 cell noCPT – qHTS for Inhibitors of human tyrosyl-DNA phosphodiesterase 1 (TDP1): qHTS in cells in absence of CPT; DT40 Tdp1-/- hTDP1 cells, no CPT, ATP luminescence, 48 h; Potency, µM (top dose mostly 46.2 µM), usual class: inhibitors; actives 15% (n = 420,000); note: nearly all actives have a fitted effect of over 55% in size
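Stably hTDP1-transfected Tdp1-null chicken DT40 cells were treated with library compounds minus camptothecin and grown for at least 48 hr at 37 °C, after which cellular ATP was quantified by luminescence.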
DT40 TDP1 CPT – DT40-hTDP1 cell growth loss with CPT | chicken DT40 Tdp1-/-;hTDP1 cells + 20 nM CPT, ATP luminescence, 48 h | Potency, µM (doses to about 46.2 µM), actives largely listed as inhibitors | actives 12% (n = 420,000); note: nearly all actives have a fitted effect of over 55% in size
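Chicken DT40 Tdp1-/- cells complemented with human TDP1, 400 cells/well, exposed to compounds plus 20 nM camptothecin for at least 48 h at 37 C; viability read as ATP content by CellTiter-Glo luminescence.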
Of the large screens only hits and unclear results are named; the others gave an inactive call; ! = not active in a repeat. An excerpt weighted towards active compounds, which were near 18% of everything screened. Unless noted, calls come from the whole dose curve; as a rule, active = well fitted curve in the direction sought with a large enough effect; inconclusive = small, poorly fitted or top-dose-only effect, or another doubt; inactive = no such curve, though single readings can be large; an effect the other way counts as inactive or inconclusive.

COC[C@@H]1CCCN1c1ccc2c(c1)O[C@@H](COCc1ccccc1)CN([C@@H](C)c1ccccc1)S2(=O)=O	TDP1 cell noCPT 12µM, DT40 TDP1 CPT 9.2µM (no result: HepG2 viability, TDP1 inh, TGFb inhibitor)
O=C(COc1ccc(-c2nnco2)cc1)Nc1c(Cl)cccc1C(F)(F)F	TGFb inhibitor inconclusive
COc1cccc(-c2nc(CS(=O)(=O)CC(=O)NCCCN3CCOCC3)c(C)o2)c1	IL1B secr inh -77
Cc1cccc(C)c1NC(=O)N1CCN(c2nc3ccccc3s2)CC1	TDP1 cell noCPT inconclusive, DT40 TDP1 CPT 12µM
COC(=O)c1cc(NC(=O)c2cccc([N+](=O)[O-])c2C)ccc1Cl	TDP1 cell noCPT 16µM
Cc1cccc(C)c1N1C(=O)c2ccccc2NC(=O)C1C(=O)Nc1ccc(N2CCOCC2)cc1 (configuration not stated)	TDP1 cell noCPT 14.6µM, DT40 TDP1 CPT inconclusive (no result: HepG2 viability, TDP1 inh, TGFb inhibitor)
Cc1ccc(Nc2cc(C)nc(-c3ccccc3O)n2)cc1	TDP1 cell noCPT inconclusive, DT40 TDP1 CPT inconclusive
S=C(NNC(=S)Nc1ccc(Cl)cc1)NNc1ccccc1	TDP1 cell noCPT 16µM, DT40 TDP1 CPT 15µM (no result: TDP1 inh)
O=C(CN1CCC(C(=O)c2ccc(F)cc2)CC1)Nc1ccccc1Cl	TDP1 cell noCPT 12µM
CCOC(=O)C1C(=O)OC(C)(C)C1C(CC)C(=O)c1c(C)cc(C)cc1C (configuration not stated)	TGFb inhibitor inconclusive, TDP1 cell noCPT 9.2µM, DT40 TDP1 CPT 18µM
CCOC(=O)C1(CCOc2ccccc2)CCN(Cc2ccc(CO)o2)CC1	TDP1 cell noCPT 2.3µM, DT40 TDP1 CPT 8.2µM
O=C(/C=C/c1ccncc1)c1cc(Cl)ccc1O	IL1B secr inh -67, TGFb inhibitor inconclusive, TDP1 cell noCPT inconclusive
COc1ccc(N2CCN(C(c3cccs3)c3nnnn3C3CCCC3)CC2)cc1 (configuration not stated)	TDP1 cell noCPT 16.4µM, DT40 TDP1 CPT 20.6µM
Cn1cc(C=O)c2cc(S(=O)(=O)N3CCOCC3)ccc21	none
O=C(CC1N=C2c3ccccc3N=C(SCC(=O)Nc3ccc(F)cc3)N2C1=O)NCc1ccc2c(c1)OCO2 (configuration not stated)	TGFb inhibitor inconclusive, DT40 TDP1 CPT inconclusive (no result: IL1B secr inh)
Cc1cn(C)c(CC(=O)N2CCN(c3ccccc3F)CC2)c1C(=O)O	none (no result: IL1B secr inh)
CC(=O)c1cc2c(cc1N/C(=N/S(=O)(=O)c1ccc(C)cc1)c1ccccc1)OCO2	TGFb inhibitor inconclusive, TDP1 cell noCPT inconclusive, DT40 TDP1 CPT 23µM!
CCN(CC)S(=O)(=O)c1ccc(N2CCN(S(=O)(=O)c3ccc4c(c3)OCCO4)CC2)nc1	TGFb inhibitor inconclusive, TDP1 cell noCPT inconclusive, DT40 TDP1 CPT 21µM
Cc1ccccc1C(=O)OCC(=O)NCC1COc2ccccc2O1 (configuration not stated)	TDP1 cell noCPT 18µM, DT40 TDP1 CPT inconclusive
COC1OC(CO)C(N(C)C(C)=O)C1O (configuration not stated)	none (no result: TDP1 inh)
CC1=CC23C(=O)C(C=C(CO)[C@@H](O)[C@]2(O)[C@H]1O)[C@H]1[C@@H](C[C@H]3C)C1(C)C (some centres not stated)	none (no result: HepG2 viability, IL1B secr inh, TGFb inhibitor, TDP1 cell noCPT, DT40 TDP1 CPT)
COC(CN(C(=O)CCl)C(C(=O)NC1CCCCC1)c1ccc(Cl)cc1)OC (configuration not stated)	IL1B secr inh inconclusive, TDP1 cell noCPT 3.3µM, DT40 TDP1 CPT 5.2µM
COc1ccccc1NC(=O)CN1CCC(C(=O)c2ccc(F)cc2)CC1	TDP1 cell noCPT inconclusive, DT40 TDP1 CPT inconclusive
Cc1ccc(NC(=O)C2CCN(S(=O)(=O)c3ccc4c(c3)oc(=O)n4C)CC2)cc1	none
COc1ccc(Br)c(C(=O)Nc2cccc(S(=O)(=O)N3CCOCC3)c2)c1	TDP1 cell noCPT inconclusive
CC1(C)c2[nH]c3ccccc3c2C[C@@H]2C(=O)N(Cc3ccccc3Cl)C(=O)N21	TGFb inhibitor inconclusive (no result: IL1B secr inh, TDP1 inh, TDP1 cell noCPT, DT40 TDP1 CPT)
O=C(O)COc1cccc(NC(=O)c2ccccc2)c1	none
O=C(CCCCCNc1nc(=S)[nH]c2ccccc12)NCc1ccccc1Cl	none (no result: HepG2 viability, IL1B secr inh, TGFb inhibitor, TDP1 cell noCPT, DT40 TDP1 CPT)
Cc1ccc(N2C(=O)C(CC(=O)Nc3cccc(F)c3)N(CCc3ccccc3F)C2=O)cc1 (configuration not stated)	TGFb inhibitor inconclusive, TDP1 cell noCPT 20.6µM, DT40 TDP1 CPT 16.4µM (no result: IL1B secr inh)
C(=C\c1ccco1)/C1=NN(c2ccccc2)C(c2ccco2)C1 (configuration not stated)	TDP1 inh inconclusive, TGFb inhibitor inconclusive, TDP1 cell noCPT 23.1µM, DT40 TDP1 CPT inconclusive
CC[C@]12c3[nH]c4ccc(Cl)cc4c3CCN1C(=O)[C@@H](CC(=O)NCCCn1ccnc1)C[C@@H]2C(=O)N1CCN(C(=O)C2CC2)CC1	none
O=C(NCCc1ccc(Cl)cc1)c1cccs1	none
COc1cccc(NS(=O)(=O)c2ccc3c(c2)CCN3C(C)=O)c1	TDP1 cell noCPT 7.3µM, DT40 TDP1 CPT 7.3µM (no result: TDP1 inh)
O=c1c(C(c2ccc(F)cc2)c2c(O)nc3n(c2=O)CCS3)c(O)nc2n1CCS2	none (no result: IL1B secr inh)
Cc1cc(N2CCC(C)CC2)nc(NCc2ccccc2)n1	IL1B secr inh -90, TGFb inhibitor inconclusive, TDP1 cell noCPT 16µM, DT40 TDP1 CPT inconclusive
Cc1ccc(N(C)S(=O)(=O)c2ccc3[nH]c(=O)ccc3c2)cc1	TDP1 cell noCPT inconclusive (no result: IL1B secr inh)
COc1ccc(C2=NN(C(=O)CN3CCOCC3)C(c3nc4ccccc4[nH]3)C2)cc1 (configuration not stated)	none
CC(=O)c1ccc(N2CCN(c3ncc(C(F)(F)F)cc3Cl)CC2)cc1	IL1B secr inh inconclusive, TDP1 cell noCPT 29.1µM, DT40 TDP1 CPT inconclusive
Cc1ccc(Nc2cc(C)nc(-c3ccccc3)n2)cc1	IL1B secr inh -98, DT40 TDP1 CPT inconclusive (no result: TDP1 inh)
COc1ccc(-c2nnc3n2N=C(c2ccccc2OC)CS3)c(OC)c1	none (no result: HepG2 viability, IL1B secr inh, TGFb inhibitor, TDP1 cell noCPT, DT40 TDP1 CPT)
